This passage reports outcome, Potency and max response results from PubChem BioAssay (NCATS).

Structures are written as SMILES. “And” between values parts separate entries of the source, which are not always exact repeats. Equal values may be shown once. Records with an inconclusive call do not appear. Values without a mark were called inactive. The source made the active and inactive calls. Calls follow the shape of the dose curve; as a rule, active = well fitted inhibition curve with a large enough effect; inconclusive = small, poorly fitted or top-dose-only effect; inactive = flat fitted curve, though single readings scatter. Peptide text beside a SMILES is read from it.

In one experiment the test system is KB-3-1. As to the kind of experiment: Cytotoxic Profiling of Annotated Libraries Using Quantitative High-Throughput Screening (AID 1296008). The following applies: Five cell lines viability, CellTiter-Glo ATP luminescence, 48-72 h; max response: active compounds read low. Summed up:
(§1)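 Cytotoxicity was measured as CellTiter-Glo ATP luminescence, read after 10 min at room temperature. Compound treatment of the cells lasted 48 or 72 hr at 37 degrees Celsius in a qHTS format.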

Experiment [1] deals with NIH3T3. The experiment is described as above. The following applies: Five cell lines viability, CellTiter-Glo ATP luminescence, 48-72 h; max response: active compounds read low. Summed up: as §1
The test system of another experiment is HACAT. As to the kind of experiment: qHTS assay to identify novel small-molecules to repurpose for Merkel cell carcinoma treatment (AID 1296009). The following applies: MCC and control cell lines, CellTiter-Glo viability, 72 h; at 44.8 µM (top of the series) unless noted. Summed up:
(§2)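 72 hr, 37 degree celsius; NPC 8-pt / MIPE 11-pt dose response; compound pinned in DMSO; CellTiter-Glo, 10 min RT, luminescence; normalized to no-cell and DMSO controls.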
(In general: In qHTS, concentration-response curves come from the screen itself.)

The next experiment concerns MCC-13. Described as above. The following applies: MCC and control cell lines, CellTiter-Glo viability, 72 h; series mostly up to 46 µM. Summed up:
as §2
On the technique in general: ATP-based viability assays read luminescence as a measure of living cells.

The next experiment relates to MCC-26. Described as above. The following applies: MCC and control cell lines, CellTiter-Glo viability, 72 h; series mostly up to 46 µM. The essentials: as §2
Another experiment has as its system MKL-1. The description is as above. The following applies: MCC and control cell lines, CellTiter-Glo viability, 72 h; series mostly up to 46 µM. Summed up: as §2
Another experiment concerns MKL-2. The description is as above. The following applies: MCC and control cell lines, CellTiter-Glo viability, 72 h; series mostly up to 46 µM. Summed up: as §2
Experiment [2] concerns NIH3T3. Described as above. The following applies: MCC and control cell lines, CellTiter-Glo viability, 72 h; at 44.8 µM (top of the series) unless noted. Summed up: as §2
A further experiment relates to UISO. The description is as above. The following applies: MCC and control cell lines, CellTiter-Glo viability, 72 h; series mostly up to 46 µM. Summed up: as §2
The subject of the next experiment is HEK293T. The description is as above. The following applies: MCC and control cell lines, CellTiter-Glo viability, 72 h; at 44.8 µM (top of the series) unless noted. The essentials: as §2
% is scaled to controls: 0 for no effect and ±100 for the full control effect; potency is read from the fitted curve at half-maximal effect.
Also: nearly all actives have a fitted effect of over 60% in size.

Consider `O=C(CCc1ccc(O)cc1)c1c(O)cc(O)cc1O`, for which the result in the experiment on KB-3-1, with NIH3T3 [1], with HACAT and with NIH3T3 [2] was inactive. Also, the Potency result in the experiment with MCC-13 and in the experiment with MCC-26 was “inactive” in each case. Besides, the Potency with MKL-1 was 9.35 µM (active); in the experiment with MKL-2, 4.69 µM (active).
`Cc1cc(=O)c2c(O)c3c(O)cc(=O)c4c3c3c(cc(O)c1c23)C(C)(C)C=4O`: the Potency in the experiment with KB-3-1 was 11.6 µM (active) and 23.5 µM (active). Also, the max response in the experiment with NIH3T3 [1] was -0.918%. In the experiment on HACAT, the result was inactive. The Potency result in the experiment with MCC-13, in the experiment on MCC-26, in the experiment on MKL-1, in the experiment with MKL-2 and with UISO was “inactive” in each case.
Consider `O=C(O)c1cccc(-c2noc(-c3ccccc3F)n2)c1`, for which the max response in the experiment on KB-3-1 was -19.9% and 8.42%; with NIH3T3 [1], -7.81%. In addition, the outcome in the experiment on HACAT was inactive. For the same molecule, the Potency entry in the experiment on MCC-13, with MCC-26, with MKL-1, with MKL-2 and in the experiment on UISO was “inactive” each time.
Regarding `c1ccc2[nH]c(-c3cscn3)nc2c1`, the max response in the experiment with KB-3-1 was -14.9% and 2.26%; in the experiment with NIH3T3 [1] it was 2.11% and -9.05%. Also, in the experiment on HACAT, the molecule was classed as inactive. The Potency entry with MCC-13, in the experiment on MCC-26, in the experiment with MKL-1, in the experiment on MKL-2 and in the experiment on UISO was “inactive” in each case.
With `Cn1c(NCCN(CCO)CCCc2ccc([N+](=O)[O-])cc2)cc(=O)n(C)c1=O`, the max response was 3.71% and -8.99% in the experiment on KB-3-1; 4.21% and -8.98% in the experiment with NIH3T3 [1]. Besides, the result in the experiment with HACAT and in the experiment on HEK293T was inactive. Also, the Potency entry in the experiment on MCC-13, with MCC-26, in the experiment on MKL-1, in the experiment with MKL-2 and in the experiment on UISO was “inactive” in each case.
`COC(=O)N[C@H](C(=O)N[C@@H](Cc1ccccc1)[C@@H](O)CN(Cc1ccc(-c2ccccn2)cc1)NC(=O)[C@@H](NC(=O)OC)C(C)(C)C)C(C)(C)C`: the max response with KB-3-1 was 5.51% and -5.77%; in the experiment on NIH3T3 [1] it was 0.751% and -1.44%. For the same molecule, the molecule was classed as inactive in the experiment on HACAT and with HEK293T. Besides, the Potency entry in the experiment on MCC-13, in the experiment on MCC-26, in the experiment on MKL-1, in the experiment on MKL-2 and with UISO was “inactive” each time.
With `O=c1ccc2ccc(O)c(O)c2o1`, the result with KB-3-1, with HACAT and in the experiment with HEK293T was inactive. Besides, in the experiment with NIH3T3 [1], the max response is -1.87%. Besides, the Potency result in the experiment on MCC-13, in the experiment on MCC-26 and with UISO was “inactive” in each case.
Turning to `O=C(NCC1CCCCN1)c1cc(OCC(F)(F)F)ccc1OCC(F)(F)F` (stereo not given), the max response was 3.67% with KB-3-1 and -7.85% in the experiment on NIH3T3 [1]. For the same molecule, the Potency entry in the experiment with MCC-13, with MCC-26, in the experiment with MKL-1, in the experiment with MKL-2 and in the experiment with UISO was “inactive” in each case.
Regarding `COc1cc2nc(N3CCN(C(=O)C4CCCO4)CC3)nc(N)c2cc1OC` (stereo not given), the max response is -10.1% and 5.78% in the experiment with KB-3-1; -4.15% and -2.16% in the experiment with NIH3T3 [1]. The Potency result in the experiment with MCC-13, in the experiment on MCC-26, in the experiment on MKL-1, in the experiment with MKL-2 and with UISO was “inactive” in each case.
As to `Cc1cc(C2CCCCC2)n(O)c(=O)c1`, in the experiment with KB-3-1, the max response was -16.3%. Also, the Potency is 3.76 µM (active) and 14.8 µM (active) in the experiment on NIH3T3 [1]; 10.6 µM (active) with MCC-13; 15 µM (active) in the experiment on MCC-26; 2.11 µM (active) and 10.5 µM (active) with MKL-1; 1.88 µM (active) and 11.8 µM (active) in the experiment on MKL-2; 2.66 µM (active) and 13.2 µM (active) with UISO.
Regarding `OC(CN1CCN(c2cccc(Cl)c2)CC1)C(c1ccccc1)c1ccccc1` (stereo not given), the max response in the experiment on NIH3T3 [1] was -14.3%. Moreover, the call in the experiment on NIH3T3 [1] and in the experiment on NIH3T3 [2] was inactive. For the same molecule, the Potency result with MCC-13, in the experiment with MCC-26, with MKL-1 and in the experiment on UISO was “inactive” in each case.
With `COC(=O)[C@H](Cc1ccccc1)NC(=O)[C@@H](N)CC(=O)O` (H-Asp-Phe-OMe), the max response was 0.426% and 2.8% and -6.99% in the experiment on KB-3-1; -5.4% and -2.3% in the experiment on NIH3T3 [1]. Besides, the Potency result in the experiment on MCC-13, in the experiment on MCC-26, with MKL-1, with MKL-2 and in the experiment on UISO was “inactive” in each case.
Take `CCOC(=O)C1=C[C@@H](OC(CC)CC)[C@H](NC(C)=O)[C@@H](N)C1`: the max response with KB-3-1 was 14.9% and 5.96%. The result with NIH3T3 [1] and in the experiment on NIH3T3 [2] was inactive. Moreover, the Potency entry with MCC-13, in the experiment with MCC-26, in the experiment on MKL-1, in the experiment on MKL-2 and in the experiment on UISO was “inactive” throughout.
For the molecule `COc1cc2c(cc1OC)C1CC(=O)C(CC(C)C)CN1CC2` (stereo not given), the result with NIH3T3 [1], in the experiment with HACAT, with HEK293T and in the experiment with NIH3T3 [2] was inactive. Further, the Potency entry in the experiment on MCC-13, with MCC-26, with MKL-1, in the experiment with MKL-2 and in the experiment on UISO was “inactive” throughout.
For the molecule `CCN(CC)CCOc1ccc(Nc2ncc3cc(-c4c(Cl)cccc4Cl)c(=O)n(C)c3n2)cc1`, the Potency in the experiment with KB-3-1 is 296 nM (active); with NIH3T3 [1], 74.3 nM (active); with MCC-13 it was 2.64 µM (active); in the experiment with MKL-1 it was 1.32 µM (active); in the experiment with MKL-2, 5.26 µM (active); with UISO, 5.26 µM (active).
In the case of `CCC(C)(Oc1ccc(C2(c3ccc(OC(C)(CC)C(=O)O)cc3)CCCCC2)cc1)C(=O)O` (stereo not given), the max response in the experiment on NIH3T3 [1] was -0.924%. In addition, the result in the experiment on NIH3T3 [1], with HACAT and in the experiment on NIH3T3 [2] was inactive. Moreover, the Potency result in the experiment with MCC-13, with MCC-26, with MKL-1, in the experiment on MKL-2 and in the experiment on UISO was “inactive” each time.
`O=C(CS(=O)Cc1ccco1)NCC=CCOc1cc(CN2CCCCC2)ccn1` (stereo not given): the max response in the experiment with KB-3-1 was 2.68%. Besides, the molecule was called inactive in the experiment with NIH3T3 [1] and in the experiment on NIH3T3 [2]. Also, the Potency entry in the experiment with MCC-13, with MCC-26, in the experiment with MKL-1, in the experiment with MKL-2 and in the experiment on UISO was “inactive” each time.
For `CCCOc1ccc2nc(NC(=O)OC)[nH]c2c1`, the Potency was 731 nM (active) with KB-3-1 and 0.188 µM (active) in the experiment with MCC-13. Besides, in the experiment on HACAT, the call was inactive.
In the case of `Cc1nc2n(c(=O)c1CCN1CCC(c3noc4cc(F)ccc34)CC1)CCCC2`, the max response in the experiment with KB-3-1 was 0.624% and -4.98%; in the experiment with NIH3T3 [1], -4.59% and 2.76%. Also, the Potency entry in the experiment with MCC-13, in the experiment with MCC-26, with MKL-1, in the experiment with MKL-2 and with UISO was “inactive” throughout.
For the molecule `COc1ccccc1N1CCN(CCN(C(=O)C2CCCCC2)c2ccccn2)CC1`, in the experiment with NIH3T3 [1], the max response is -13.5%. Also, the molecule was classed as inactive in the experiment with NIH3T3 [1] and in the experiment with NIH3T3 [2]. Moreover, the Potency result with MCC-13, in the experiment on MCC-26, with MKL-1, in the experiment with MKL-2 and in the experiment with UISO was “inactive” in each case.
